This passage reports Inhibition results from ChEMBL document CHEMBL1157539, “Thousands of chemical starting points for antimalarial lead identification” (Nature, 2010).

Structures are written as SMILES.

Holding throughout (format): functional
For assay [1], the system named is Plasmodium falciparum. Nature of the assay: GSK_TCMDC: Inhibition of Plasmodium falciparum 3D7 in whole red blood cells, using parasite LDH activity as an index of growth. Test compounds present at 2uM.
Assay [2] relates to Plasmodium falciparum. Nature of the assay: GSK_TCMDC: Inhibition of Plasmodium falciparum Dd2 in whole red blood cells, using parasite LDH activity as an index of growth. Test compounds present at 2uM.
In a further assay the test system is HepG2. Nature of the assay: GSK_TCMDC: Percent inhibition of human HepG2 cell line. Test compounds present at 10uM.

Consider `Cc1c(C)n(C2CCCCC2)c2ncnc(OC3CCN(CC(=O)NC4CC4)CC3)c12`, for which the Inhibition in the assay on Plasmodium falciparum [1] is on record as 94%; in the assay with Plasmodium falciparum [2] it was 72%; in the assay with HepG2, 21%.
`Cc1n[nH]c2ccc(-c3cc(OC[C@@H](N)Cc4ccccc4)cnc3-c3cc4ccccc4s3)cc12.O=C(O)C(F)(F)F`: the results for the Inhibition in the assay on Plasmodium falciparum [1], in the assay with Plasmodium falciparum [2] and in the assay with HepG2 were 99%, 68% and 41%, respectively.
In the same order, the values of `COc1ccc(Nc2nc(NC3CCN(Cc4ccccc4)CC3)cc(-c3ccncc3)n2)cc1` are 88%, 40% and 26%.
For the compound `O=C(Nc1ccc(N2CCN(Cc3ccccc3)CC2)cc1)c1cccs1.O=C(O)C(F)(F)F`, the Inhibition is reported as 87% in the assay with Plasmodium falciparum [1], 86% in the assay on Plasmodium falciparum [2] and 0% in the assay on HepG2.
In the same order, the values of `CC(C)CCN1CCC(Oc2ccc(NC(=O)c3ccc4ncccc4c3)cc2Cl)C1.O=C(O)C(F)(F)F` (stereo not given) are 95%, 14% and 33%.
On to `O=C(NCCc1ccccc1)N(Cc1ccccc1-c1cccc(CNCc2ccc3c(c2)OCO3)c1)C1CCN(Cc2ccccc2)CC1.O=C(O)C(F)(F)F`, for which the figures for the Inhibition in the assay on Plasmodium falciparum [1], in the assay with Plasmodium falciparum [2] and in the assay on HepG2 were 93%, 77% and 29%, respectively.
`c1ccc(COc2ccc(Cn3ccc(-c4ccc(-n5ccnc5)cc4)n3)cc2)cc1.c1ccc(COc2ccc(Cn3nccc3-c3ccc(-n4ccnc4)cc3)cc2)cc1`: the Inhibition is reported as 94% in the assay with Plasmodium falciparum [1], 67% in the assay on Plasmodium falciparum [2] and 2% in the assay with HepG2.
As for `CC1CCC(C[C@@H](C(=O)N[C@@H](CCC(=O)N2CCCCC2)C(=O)Nc2nccs2)[C@H](C(C)C)N(O)C=O)CC1` (stereo not given in full), the Inhibition with Plasmodium falciparum [1] worked out at 87%; in the assay with Plasmodium falciparum [2], 70%; with HepG2, 38%.
In the same order, the values of `CN(C)CC(=O)Nc1ccc(Nc2nccc(NCC(O)c3ccccc3)n2)cc1` (stereo not given) are 95%, 2% and 0%.
In the same order, the values of `Cc1ccc(Cc2c(N)nc3nc(N)nc(N)c3c2C)cc1.Cl` are 95%, 8% and 59%.
For the compound `O=C(Nc1cc(C(F)(F)F)cc(C(F)(F)F)c1)c1cc(C(F)(F)F)cc(C(F)(F)F)c1`, the Inhibition in the assay on Plasmodium falciparum [1] worked out at 100%; with Plasmodium falciparum [2], 86%; in the assay with HepG2, 21%.
For `CC(C)c1ccc(NC(=O)NCCCC2CCCN(CCCCCNC(=O)/C=C/c3ccc(Cl)c(Cl)c3)C2)cc1` (stereo not given), the figures for the Inhibition in the assay with Plasmodium falciparum [1], in the assay with Plasmodium falciparum [2] and in the assay on HepG2 were 90%, 42% and 25%, respectively.
In the same order, the values of `COc1cc(-c2nc(C(C)(C)CN)[nH]c2-c2ccncc2)ccc1Br.Cl` are 97%, 95% and 17%.
As to `CCOc1cc(C(=O)Nc2ccc3nc(N4CCN(C)CC4)cc(C)c3c2)cc(OCC)c1OCC`, the Inhibition with Plasmodium falciparum [1] is on record as 97%; in the assay with Plasmodium falciparum [2], 50%; in the assay on HepG2 it was 14%.
In the case of `COc1cccc(C(=O)NCCc2cccc(Cl)c2)c1OCc1ccccc1`, the Inhibition was 85% with Plasmodium falciparum [1], 0% in the assay on Plasmodium falciparum [2] and 0% in the assay on HepG2.
Turning to `Cl.O=c1cc(NCCCNCc2scc(I)c2I)[nH]c2ccccc12`, the Inhibition in the assay with Plasmodium falciparum [1] is 100%; in the assay with Plasmodium falciparum [2] it was 73%; with HepG2, 0%.
Turning to `Nc1nccc2ccc(-c3ccc(OCc4ccccc4)cc3)cc12.O=C(O)C(F)(F)F`, the Inhibition with Plasmodium falciparum [1] stood at 100%; in the assay with Plasmodium falciparum [2], 67%; in the assay with HepG2 it was 40%.
On to `Cc1cccc(OCC(=O)Nc2cccc(NC(=O)COc3cccc(C)c3)n2)c1`, for which the Inhibition is listed as 98% with Plasmodium falciparum [1], 30% with Plasmodium falciparum [2] and 0% in the assay with HepG2.
Take `O=C(NC1CC1)c1ccc(N2CCCC(COc3ccc4c(c3)CCCC4)C2)nc1` (stereo not given): the values for the Inhibition in the assay with Plasmodium falciparum [1], in the assay with Plasmodium falciparum [2] and in the assay with HepG2 were 85%, 65% and 0%, respectively.
`Cl.NC(=O)c1ccccc1Nc1nc(Nc2cccc(N3CCN(CCO)CC3)c2)ncc1Cl`: the Inhibition with Plasmodium falciparum [1] is 95%; in the assay with Plasmodium falciparum [2] it was 98%; in the assay on HepG2, 93%.
In the same order, the values of `CCOc1cc(C)ccc1NC1CCN(CCCCNC(=O)c2ccc(NC(=O)c3ccc(Cl)cc3)cc2)CC1` are 100%, 70% and 17%.
Regarding `CC(C)NCc1cccc(-c2cccc(-c3nc4cc(F)ccc4[nH]3)c2)c1.O=C(O)C(F)(F)F`, the Inhibition is 100% in the assay with Plasmodium falciparum [1], 85% in the assay on Plasmodium falciparum [2] and 20% in the assay on HepG2.
In the same order, the values of `COc1ccc2nccc(N3CCC(SCCNS(=O)(=O)c4ccc5c(c4)NC(=O)CS5)C3)c2n1.Cl` (stereo not given) are 99%, 17% and 20%.
In the case of `CN(Cc1ccc(C#N)cc1)C1CCN(c2cc(NC(=O)c3cccc(F)c3)ccn2)CC1.O=C(O)C(F)(F)F`, the Inhibition was 83% in the assay on Plasmodium falciparum [1], 0% with Plasmodium falciparum [2] and 9% with HepG2.
Consider `COc1ccc(-c2nc(NC(=O)Cc3ccc(OC)c(OC)c3)sc2C)cc1`, for which the Inhibition in the assay on Plasmodium falciparum [1] turned out to be 93%; in the assay on Plasmodium falciparum [2], 22%; in the assay with HepG2, 33%.
Take `Cc1ccn2cc(-c3ccc(NC(=O)c4ccc(Br)o4)cc3)nc2c1`: the Inhibition was found to be 98% in the assay with Plasmodium falciparum [1], 41% in the assay on Plasmodium falciparum [2] and 100% in the assay on HepG2.
In the same order, the values of `COc1ccc(C2CCN(CCN3CCC(NC(=O)c4cccc(-c5ccncc5)c4)CC3)CC2)c(OC)c1` are 94%, 24% and 7%.
In the same order, the values of `C[C@@H]([C@@H](CCCc1ccc(Cl)cc1)C(=O)N[C@H](C(=O)Nc1cccnc1)C(C)(C)C)N(O)C=O` are 100%, 99% and 7%.
In the same order, the values of `O=C(Nc1cccc(CN2CCCN(Cc3ccc4c(c3)OCO4)CC2)c1)c1ccc(-c2ccccc2)cc1.O=C(O)C(F)(F)F` are 90%, 19% and 48%.
For `COc1ccc(NC(=O)CCNc2cc(C)nc(NCCc3ccccc3)n2)cc1.O=C(O)C(F)(F)F`, the results for the Inhibition in the assay on Plasmodium falciparum [1], with Plasmodium falciparum [2] and with HepG2 were 85%, 0% and 3%, respectively.
Regarding `COc1ccc(-c2cncc3ccc(C(=O)NCCCn4ccnc4)nc23)cc1`, the Inhibition came out at 95% with Plasmodium falciparum [1], 99% in the assay on Plasmodium falciparum [2] and 28% in the assay with HepG2.
As to `Cc1ccc(Nc2nc(C)cc(NC3CC3)n2)cc1`, the Inhibition in the assay with Plasmodium falciparum [1] worked out at 97%; in the assay with Plasmodium falciparum [2], 15%; in the assay with HepG2, 0%.
For `O=C(Nc1ccc(-c2cccc(-c3nc4ccccc4[nH]3)c2)cc1)Nc1ccc2c(c1)OCO2`, the values for the Inhibition with Plasmodium falciparum [1], in the assay with Plasmodium falciparum [2] and in the assay on HepG2 were 100%, 65% and 55%, respectively.
Take `CC(C)CCCC(C)(C)NC[C@@H](O)[C@H](Cc1ccccc1)NC(=O)c1cc(NC(C)C)cc(N2CCCCS2(=O)=O)c1F.O=CO`: the Inhibition with Plasmodium falciparum [1] is reported as 98%; in the assay with Plasmodium falciparum [2] it was 99%; with HepG2, 11%.
Consider `Cc1ccc(C)c(S(=O)(=O)NCC2CCN(Cc3ccc(O)cc3)CC2)c1.O=C(O)C(F)(F)F`, for which the Inhibition worked out at 87% in the assay on Plasmodium falciparum [1], 57% in the assay on Plasmodium falciparum [2] and 16% in the assay with HepG2.
In the same order, the values of `CN(C)CCN(C)Cc1cccc(-c2ccc3c(Nc4cc(O)c(Cl)cc4F)ccnc3c2)c1` are 100%, 70% and 14%.
In the same order, the values of `CCOc1ccc2c(=NN=Cc3cccc(OC)c3OC)cc(C)[nH]c2c1` are 100%, 85% and 4%.
In the same order, the values of `O=C(Nc1ccccc1)N1CCC(CN2CCOC(c3ccccc3)(c3ccccc3)C2)CC1` are 96%, 98% and 10%.
On to `CC1(C)N=C(N)N=C(N)N1c1cc(Cl)c(Cl)cc1Cl.Cl`, for which the Inhibition in the assay with Plasmodium falciparum [1] came out at 95%; in the assay with Plasmodium falciparum [2] it was 0%; in the assay on HepG2, 11%.
Consider `Cc1ccc(NC(=O)c2cccc(CN3CCCN(Cc4cccc(O)c4)CC3)c2)cc1C.O=C(O)C(F)(F)F`, for which the Inhibition with Plasmodium falciparum [1] was found to be 95%; with Plasmodium falciparum [2] it was 31%; in the assay on HepG2, 19%.
For `CS(=O)(=O)CCNCc1nc(-c2ccc3c(=O)[nH]cnc3c2)cs1`, the Inhibition stood at 86% with Plasmodium falciparum [1], 96% with Plasmodium falciparum [2] and 81% in the assay with HepG2.
In the same order, the values of `COc1ccc2[nH]c(C)cc(=NN=Cc3ccccc3Cl)c2c1` are 100%, 100% and 0%.
In the same order, the values of `Cc1cc(Nc2cccc(C(F)(F)F)c2)nc2ccc(NC(=O)c3ccc(=O)[nH]c3)cc12` are 100%, 60% and 21%.
`CCCCc1ccc(NC(=O)Nc2ccc3c(c2)CCNCC3)cc1.Cl`: the Inhibition in the assay with Plasmodium falciparum [1] came out at 95%; in the assay with Plasmodium falciparum [2], 43%; in the assay on HepG2, 16%.
In the same order, the values of `CN(Cc1ccncc1)C(Cc1ccccc1)C1CCN(Cc2ccc(O)c(Cl)c2)CC1` (stereo not given) are 96%, 97% and 22%.
In the same order, the values of `CCOC(=O)C1=C(C)N=c2sc(=Cc3cc(Cl)ccc3O)c(=O)n2C1c1ccc(OC)cc1` (stereo not given) are 99%, 65% and 0%.
In the same order, the values of `O=C(Cc1ccccc1)NC(CCN1CCC(N(C2CC2)S(=O)(=O)c2cccc(C(F)(F)F)c2)CC1)c1ccc(Cl)c(Cl)c1` (stereo not given) are 85%, 27% and 19%.
For the compound `Cc1cc(=NN=Cc2cccc(Cl)c2)c2ccc(F)cc2[nH]1`, the Inhibition in the assay with Plasmodium falciparum [1] turned out to be 100%; with Plasmodium falciparum [2], 98%; with HepG2, 0%.
In the same order, the values of `CC(C)COc1ccc(Cl)cc1Cc1nc(-c2nc3ccc(CN4CCCC4)cc3[nH]2)co1.Cl` are 100%, 66% and 50%.
Regarding `O=C(O)C(F)(F)F.O=C1CCCN1CCCNCc1ccc(-c2cccc(-c3nc4cc(C(F)(F)F)ccc4[nH]3)c2)cc1`, the figures for the Inhibition in the assay with Plasmodium falciparum [1], with Plasmodium falciparum [2] and in the assay on HepG2 were 100%, 98% and 14%, respectively.
Consider `CCCc1cn2c3c(cc(C(=O)N[C@@H](Cc4ccccc4)[C@H](O)CNC4CCCCC4)cc13)N(CC)S(=O)(=O)CC2.O=CO`, for which the values for the Inhibition in the assay on Plasmodium falciparum [1], in the assay on Plasmodium falciparum [2] and in the assay with HepG2 were 98%, 98% and 2%, respectively.
As to `CCOc1ccccc1N1CCN(CCCNC(=O)/C(=C/C=C/c2cc3cc(Cl)c(Cl)cc3[nH]2)OC)CC1`, the Inhibition came to 98% with Plasmodium falciparum [1], 93% in the assay on Plasmodium falciparum [2] and 45% in the assay with HepG2.
In the same order, the values of `COc1ccc2nccc(N(C)CC3(O)CCC(NCc4ccc5c(n4)NC(=O)CS5)CC3)c2n1.Cl` (stereo not given) are 98%, 23% and 1%.
As for `COc1ccc(CCNCCCCCCNCCc2ccc(-c3ccccc3)cc2)cc1OC.Cl`, the Inhibition came out at 99% in the assay with Plasmodium falciparum [1], 35% with Plasmodium falciparum [2] and 100% in the assay with HepG2.
In the same order, the values of `CN1CCN(Cc2ccc(-c3ccc4c(Nc5ccc(Oc6ccccc6)cc5)ccnc4c3)o2)CC1` are 99%, 99% and 23%.
In the same order, the values of `CCSc1ccccc1COc1c(C)nc(N)nc1N.Cl` are 93%, 4% and 54%.
Turning to `CC[C@@H]([C@@H](CC(C)C)C(=O)N[C@@H](CCCCNC(=O)OCc1ccccc1)C(=O)Nc1ccccn1)N(O)C=O`, the figures for the Inhibition in the assay with Plasmodium falciparum [1], in the assay on Plasmodium falciparum [2] and in the assay with HepG2 were 98%, 99% and 0%, respectively.
Regarding `COc1ccc(Nc2nccc(N3CCC(NC(=O)Nc4cccc(OC)c4)C3)n2)cc1` (stereo not given), the Inhibition in the assay with Plasmodium falciparum [1] was 99%; with Plasmodium falciparum [2], 48%; in the assay on HepG2, 23%.
In the same order, the values of `Cc1cccc2nc(-c3ccc(-c4ccc(CN5CCCC(O)C5)cc4)s3)[nH]c12.O=C(O)C(F)(F)F` (stereo not given) are 100%, 29% and 38%.
In the same order, the values of `Oc1cccc(-c2cnc3ccc(NCc4ccc(F)cc4)nn23)c1` are 91%, 66% and 0%.

As usually defined, the Inhibition is the change of the read-out against control, counted positive when it falls.
